High-throughput results deposited in PubChem BioAssay by several laboratories.
An excerpt weighted towards active compounds, which were near 5% of everything screened.
AHR act – activates the human aryl hydrocarbon receptor | activation, % at 5 µM | AHR-responsive luciferase reporter cells, luminescence | actives 2.5% (n = 320,000); in the data active means activation above about 47%;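 further: 0% = vehicle wells and 100% = reference agonist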
SENP6 inh – blocks the human protease SENP6. Q9GZR1. actives 1.8% (n = 330,000). inhibition, % at 10 µM. Recombinant SENP6 catalytic domain, aminoluciferin luminescence. AID 2599;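 active means inhibition above about 50% at the single tested dose, limit read from the data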;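 further: plate controls were DMSO wells with enzyme for no effect and DMSO wells lacking enzyme for full effect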
SENP7 block – SENP7 protease inhibition; recombinant SENP7, Z-RLRGG-aminoluciferin luminescence, 40 min; inhibition, % at 5 µM; actives 1.5% (n = 330,000); Q9BQF6;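 active means inhibition above about 50% at the single test dose, limit read from the data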;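 further: plate controls were DMSO with enzyme for no effect and no enzyme buffer wells for full effect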
EBI2 block – EBI2 (human) antagonism; P32249; EBI2 beta-arrestin recruitment, luminescence, 7a,25-OHC stimulated; inhibition, % at 5 µM; actives 0.81% (n = 360,000); AID 651636; in the data active means inhibition above about 38%;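 further: enzyme fragment complementation signal reports receptor beta-arrestin coupling in cells; 0% = agonist plus DMSO wells and 100% = wells without agonist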
Target sequence (P32249 whole entry, looked up, the tested form may be a part): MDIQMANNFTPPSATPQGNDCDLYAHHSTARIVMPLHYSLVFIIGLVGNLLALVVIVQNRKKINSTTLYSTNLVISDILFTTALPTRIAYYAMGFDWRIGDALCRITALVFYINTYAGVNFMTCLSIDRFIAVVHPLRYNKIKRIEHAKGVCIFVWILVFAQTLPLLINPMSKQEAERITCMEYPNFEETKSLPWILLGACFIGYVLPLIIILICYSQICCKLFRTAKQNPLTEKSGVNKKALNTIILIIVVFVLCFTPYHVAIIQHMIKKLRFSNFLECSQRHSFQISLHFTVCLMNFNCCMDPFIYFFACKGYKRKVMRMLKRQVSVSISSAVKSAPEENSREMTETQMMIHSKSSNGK
SENP8 block-1 – inhibitors of human SENP8 protease. Q96LD8. purified SENP8, Z-RLRGG-aminoluciferin cleavage, luminescence. inhibition, % at 10 µM. actives 1.2% (n = 330,000). AID 2540; in the data active means inhibition above about 50%
Target sequence (Q96LD8 whole entry, looked up): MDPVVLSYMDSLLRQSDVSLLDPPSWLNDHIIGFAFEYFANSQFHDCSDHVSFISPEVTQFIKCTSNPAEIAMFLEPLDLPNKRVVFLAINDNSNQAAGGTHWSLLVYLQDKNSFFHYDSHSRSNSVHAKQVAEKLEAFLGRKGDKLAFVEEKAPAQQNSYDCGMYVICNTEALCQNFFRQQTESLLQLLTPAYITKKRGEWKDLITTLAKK
SENP8 block-2 – blocks human SENP8 cleavage of Nedd8 substrate; Q96LD8; recombinant SENP8, Nedd8 substrate fluorescence; inhibition, % at 20 µM; actives 0.64% (n = 360,000); in the data active means inhibition mostly above about 40%, no sharp cut-off; inactive means mostly below about 27%
Numbers without * were called inactive; i = inactive; · = not tested or not shown.

SMILES	AHR act	SENP6 inh	SENP7 block	EBI2 block	SENP8 block-1	SENP8 block-2
Nc1nc(Cl)nc2ccc(Br)cc12	59*	-5	-3	3	3	-24
CCCCOc1ccccc1NC(=O)CC1Nc2ccccc2NC1=O (stereo unspecified)	28	-6	4	5	3	-51
CCOC(=O)Nc1csnn1	·	-16	-6	-4	-8	9
Cc1cc(=O)n2c3c(c4c(cc13)c(CN(C)C)cc(=O)n4C)OC2	·	·	·	-10	·	-498
CN(C)S(=O)(=O)c1ccc(NC(=O)/C=C/c2ccccc2Cl)cc1	-7	-8	-1	26	-20	-10
COc1ccc(C(=O)NCCNc2nc3cc(C)c(C)cc3cc2C)cc1	63*	-13	5	1	1	-238
CC(C)c1ccc2c(c1)[C@H]1OCC[C@H]1[C@@H](c1cccs1)N2	70*	·	·	9	·	-90
CCCn1c(=N)n(CC(=O)c2ccc([N+](=O)[O-])cc2)c2ccccc21	11	30	9	30	-4	1
O=C1C[C@@H]2c3c(cccc3CN1Cc1ccc(F)cc1)C[C@@H](O)[C@H]2O	-1	-16	-2	-3	5	17
CCNC(=S)N(CCc1ccccc1C)Cc1cc2cc(OC)c(OC)cc2[nH]c1=O	57*	-14	-3	1	-8	-196
COc1ccccc1NC(=O)c1cc([N+](=O)[O-])ccc1NCCN1C(=O)CCC1=O	51*	0	8	-8	-3	14
Cc1cc2ccccn2c1C(=O)Nc1ccccc1	60*	23	6	4	8	-382
COc1ccccc1NC(=O)c1ccc(NC(=O)COC(=O)c2cncc(Br)c2)cc1	50*	-20	-5	2	-14	-16
CCn1cc(Cl)c(C(=O)Nc2ccccc2C(N)=O)n1	54*	-4	-2	-3	-11	-9
Oc1ccc(N2Cc3ccccc3C2)cc1	3	-2	1	-5	-8	9
COc1ccc(N2CCN(C(=O)NCc3ccc(C)cc3)CC2)cc1	4	-6	8	33	2	-19
COc1ccc(CNn2c(C)nc3ccccc3c2=O)cc1	70*	-5	2	-1	-3	0
COC(=O)c1cccc(NC(=O)c2ccc(OC)c(Cl)c2)c1	-4	-13	8	12	6	12
COc1ccc(C)cc1NC(=O)CN1CCCC1c1ccc2c(c1)OCCCO2 (stereo unspecified)	3	-9	0	9	10	7
O=C(Nc1cccc(Cl)c1Cl)c1csc([C@H]2C[C@H](O)[C@@H](CO)O2)n1	·	·	·	-6	·	14
CCC(=O)Nc1ccc(NC(=O)c2oc3ccccc3c2C)cc1	6	7	8	4	-10	-139
O=C(NCc1cccnc1)/C(=C\c1ccc(-c2ccc(Cl)c(Cl)c2)o1)S(=O)(=O)c1ccccc1	2	·	·	64*	·	-26
COC(=O)c1ccccc1NC(=O)C(C)Oc1ccccc1 (stereo unspecified)	-1	-6	-1	8	5	-4
COc1cccc(OC)c1C(=O)Nc1ccc2c(c1)Cc1ccccc1-2	75*	8	-5	27	1	12
Cn1cccc1-c1nc2ccc(NC(=O)c3ccco3)cc2[nH]1	-8	-23	-16	-3	-13	-75
SMILES	AHR act	SENP6 inh	SENP7 block	EBI2 block	SENP8 block-1	SENP8 block-2
COc1cccc(/C=C/C(=O)NNC(=O)CCN2CCN(Cc3ccccc3)CC2)c1	19	-12	9	15	-3	-33
Cn1c(=NC(=O)COc2ccccc2)sc2ccccc21	2	7	0	3	-6	-4
Cc1ccc(NC(=O)CN(C)C(=O)c2cccc(S(=O)(=O)N3CCc4ccccc4C3)c2)cc1	·	·	·	4	·	17
COc1ccc(NC(=O)C2CCCNC2=O)cc1 (stereo unspecified)	·	21	0	-9	6	20
COc1cc(/C=N/NC(=O)/C(=C\c2ccc3c(c2)OCO3)NC(=O)c2ccccc2)ccc1O	69*	-39	-2	-2	-3	-27
Cc1ccc(NC(=O)c2cc(=O)c3ccccc3o2)cc1	55*	4	5	-12	0	7
CC(=O)c1cccc(Nc2cc(C)nc3c(C)cccc23)c1	50*	3	6	-5	-4	-30
Cc1cccc(NC(=O)c2ccc(C(=O)c3ccccc3)cc2)n1	5	40	41	9	13	21
O=c1[nH]c(CSc2cccc[n+]2[O-])nc2ccccc12	48*	1	1	-3	5	-7
O=C(NCCN1CCOCC1)c1cccn2c(=O)c3c4c(sc3nc12)CCCC4	54*	-1	-9	·	3	·
Clc1c(CSc2nc3ccccc3o2)nc2ccccn12	16	52*	37	2	19	4
C=CCOc1ccc(C(=O)Nc2ncn[nH]2)cc1	66*	10	13	-3	7	13
O=C(Nc1ccccc1Cl)c1ccccc1Cl	0	-8	12	-5	-10	15
CN(C)S(=O)(=O)c1cccc(C(=O)NCC(C)(C)CNC(=O)c2cccc(S(=O)(=O)N(C)C)c2)c1	0	6	2	-3	4	6
Cc1ccc(C#N)c(SCc2cc3c(cc2Cl)OCO3)n1	51*	0	-2	6	0	9
CC(=O)Nc1c(C(=O)c2ccccc2)oc2ccccc12	109*	-21	-13	-3	-10	-140
FC(F)(F)c1cccc(CON=C2CCN(c3ncc(C(F)(F)F)cc3Cl)CC2)c1	1	-1	0	14	4	8
O=C(N=Nc1c(O)[nH]c2ccc([N+](=O)[O-])cc12)c1ccccc1Cl	5	-16	9	4	-2	28
COc1ccc(NC(=O)CCc2nnc3ccc(N4CCC5(CC4)OCCO5)nn23)cc1	2	-4	-1	2	1	-14
Cc1ccc(-c2cc(N)n(Cc3ccc(Cl)cc3)n2)cc1	56*	-12	-3	2	-1	-3
COc1ccc2cc(C(=O)NCc3ccco3)c(=O)oc2c1	12	-12	-5	6	-7	i
O=C(COc1ccc(S(=O)(=O)N2CCCC2)cc1)N1CCCC1	-1	24	11	-2	1	1
Cc1noc(NS(=O)(=O)c2ccc(NC(=O)C(Cl)(Cl)Cl)cc2)c1C	7	-7	5	2	-9	11
